Values joined by “and” are separate entries in the source; they are usually repeats but may differ in a detail not shown here. Equal entries are not always repeated. Results filed as inconclusive are left out. Some structures have more than one record in an assay (separate samples or runs), and their calls can disagree. Active and inactive are the calls of the source. Rule for the calls: active = hit-call score of the fitted dose curve at least 0.9, where 1 is the maximum; inactive = score below 0.9.
Assays:
[1] = target: Nuclear respiratory factor 1 (Homo sapiens) (UniProt Q16656); assay: ATG_NRF1_CIS: Attagene CIS-FACTORIAL HepG2 Assay for human Nuclear Respiratory Factor 1 (NRF1) Orphan Gene (AID 2282987); conditions: HepG2 NRF1 cis-element reporter, Attagene multiplex; actives raise or lower the signal
Method in brief: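 Reporter mRNA induction or loss in HepG2 cells after 24 h dosing; cis-regulated reporter constructs report endogenous transcription-factor activity. Quantified by RT-PCR/capillary electrophoresis fluorescence, DMSO-referenced.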

[2] = ATG_NFI_CIS: Attagene CIS-FACTORIAL HepG2 Assay for human Nuclear Factor I (NFI) (AID 2282989); conditions: HepG2 cis-regulatory reporter, NFI response element transcription; actives raise or lower the signal
Method in brief: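 HepG2, transient MRTU, 24 h exposure; RNA→cDNA→PCR→FAM label→HpaI→CE fluorescence. Bidirectional fit, DMSO = baseline.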

[3] = target: Myc proto-oncogene protein (Homo sapiens) (UniProt P01106); assay: ATG_Myc_CIS: Attagene CIS-FACTORIAL HepG2 Assay for human Myelocytomatosis (Myc) Proto-Oncogene Transcription Factor (AID 2282990); conditions: HepG2, Attagene cis-reporter transcription factor activity; actives raise or lower the signal
Method in brief: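 After 24 h chemical treatment of HepG2 cells carrying multiplexed cis-regulated reporter constructs, reporter transcripts quantified by RT-PCR and capillary electrophoresis of fluorescent fragments. Gain or loss fitted against DMSO baseline.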

[4] = ATG_NRF2_ARE_CIS: Attagene CIS-FACTORIAL HepG2 Assay for human Nuclear Factor Erythroid 2 Related Factor 2 (NFR2) response to Antioxidant Response Elements (ARE) (AID 2282992); conditions: HepG2 Attagene ARE/NRF2 reporter, transcription factor activity; actives raise or lower the signal
Method in brief: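 HepG2 cells transiently transfected with multiplexed cis-regulated reporter transcription units measure endogenous transcription factor activity. Reporter mRNA at 24 h is quantified by RT-PCR, fluorescent labelling and capillary electrophoresis, with bidirectional fitting relative to DMSO.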

[5] = ATG_Oct_MLP_CIS: Attagene CIS-FACTORIAL HepG2 Assay for human Octamer-Binding Transcription Factor (Oct) (AID 2282993); conditions: HepG2 Attagene cis-factorial Oct reporter, mRNA; actives raise or lower the signal
Method in brief: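 Multiplexed cis-reporter assay in human liver HepG2 cells, 24 h incubation. Reporter RNA amplified and labelled, then resolved by capillary electrophoresis; DMSO serves as negative control and baseline.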

[6] = target: Cellular tumor antigen p53 (Homo sapiens) (UniProt P04637); assay: ATG_p53_CIS: Attagene CIS-FACTORIAL HepG2 Assay for human p53 Transcription Factor (AID 2282994); conditions: HepG2 p53 cis-element reporter, Attagene mRNA; actives raise or lower the signal
Method in brief: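 HepG2 cells transiently transfected with multiplexed cis-regulated reporter transcription units read endogenous TF activity. After 24 h compound exposure, reporter mRNA was quantified by RT-PCR, fluorescent labelling, HpaI digestion and capillary electrophoresis; bidirectional fits versus DMSO baseline.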

[7] = BSK_3C_TissueFactor: BioMAP Diversity Plus: 3C Assay for Tissue Factor Biomarker Activity (AID 2282997); conditions: BioMAP 3C HUVEC, tissue factor biomarker readout; actives raise or lower the signal
Method in brief: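 Human vascular primary cells (umbilical vein endothelium) received test chemical; Tissue Factor was determined by ELISA at 24 h, and both gain and loss of signal versus DMSO were fitted.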

[8] = BSK_3C_uPAR: BioMAP Diversity Plus: 3C Assay for Urokinase-type plasminogen activator receptor (uPAR) Biomarker Activity (AID 2282998); conditions: BioMAP 3C HUVEC, uPAR biomarker ELISA; actives raise or lower the signal
Method in brief: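 Dose primary human umbilical vein endothelial cells, incubate 24 h, measure cell-surface uPAR by ELISA, then fit the signal in both directions against the DMSO negative control.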

[9] = BSK_3C_VCAM1: BioMAP Diversity Plus: 3C Assay for Vascular cell adhesion molecule 1 (VCAM1) Biomarker Activity (AID 2282999); conditions: BioMAP 3C HUVEC, VCAM1 ELISA, cytokine-stimulated; actives raise or lower the signal
Method in brief: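 Endothelial cells from human umbilical vein are treated with test chemical. At 24 h, VCAM-1 is measured by ELISA, and responses in either direction are fitted relative to DMSO.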

[10] = ATG_M_61_TRANS: Attagene TRANS-FACTORIAL HepG2 Assay for M61 Transcription Factor (Internal Marker) (AID 2282988); conditions: HepG2 Attagene TRANS M61 internal marker reporter
Experimental: ATG_TRANS is a cell-based, multiplexed-readout assay that uses HepG2, a human liver cell line, with measurements taken at 24 hours after chemical dosing in a 24-well plate.ATG_M_61_TRANS is one of 30 assay component(s) measured or calculated from the ATG_TRANS assay. It is designed to make measurements of mRNA induction, a form of inducible reporter, as detected with fluorescence intensity signals by Reverse transcription polymerase chain reaction (RT-PCR) and Capillary electrophoresis technology.Data from the assay component ATG_M_61_TRANS was analyzed into 1 assay endpoint. This assay endpoint, ATG_M_61_TRANS, was analyzed in the positive analysis fitting direction relative to DMSO as the negative control and baseline of activity. […] Furthermore, this assay endpoint can be referred to as a secondary readout, because this assay has produced multiple assay endpoints where this one serves a background control function. […]
Human liver HepG2 cells are transiently transfected with multiple reporter transcription units (MRTUs) in 6-well plates using FuGene 6 reagent (Roche; 3 ml FuGene/1 mg DNA). […] A major difference between the CIS and TRANS system is that in CIS activities of endogenous TFs are measured, whereas the TRANS assay evaluates changes in activities of exogenous, chimeric NR-Gal4 proteins. […]

Measured: AC50

Sequence of Myc proto-oncogene protein (Homo sapiens) (P01106 whole entry, looked up, the tested form may be a part): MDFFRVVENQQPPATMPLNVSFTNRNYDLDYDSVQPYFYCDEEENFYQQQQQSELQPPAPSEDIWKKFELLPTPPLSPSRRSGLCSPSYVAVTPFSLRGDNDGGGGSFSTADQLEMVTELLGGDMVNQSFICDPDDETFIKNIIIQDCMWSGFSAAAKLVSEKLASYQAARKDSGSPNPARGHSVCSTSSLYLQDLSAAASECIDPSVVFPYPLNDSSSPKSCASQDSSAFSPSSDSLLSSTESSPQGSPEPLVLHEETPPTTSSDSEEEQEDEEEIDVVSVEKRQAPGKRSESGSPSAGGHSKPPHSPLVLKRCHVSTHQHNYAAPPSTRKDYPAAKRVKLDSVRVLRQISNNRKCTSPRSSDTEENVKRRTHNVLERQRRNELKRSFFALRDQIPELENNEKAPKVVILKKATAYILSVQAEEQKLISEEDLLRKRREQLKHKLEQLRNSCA
Sequence of Cellular tumor antigen p53 (Homo sapiens) (P04637 whole entry, looked up): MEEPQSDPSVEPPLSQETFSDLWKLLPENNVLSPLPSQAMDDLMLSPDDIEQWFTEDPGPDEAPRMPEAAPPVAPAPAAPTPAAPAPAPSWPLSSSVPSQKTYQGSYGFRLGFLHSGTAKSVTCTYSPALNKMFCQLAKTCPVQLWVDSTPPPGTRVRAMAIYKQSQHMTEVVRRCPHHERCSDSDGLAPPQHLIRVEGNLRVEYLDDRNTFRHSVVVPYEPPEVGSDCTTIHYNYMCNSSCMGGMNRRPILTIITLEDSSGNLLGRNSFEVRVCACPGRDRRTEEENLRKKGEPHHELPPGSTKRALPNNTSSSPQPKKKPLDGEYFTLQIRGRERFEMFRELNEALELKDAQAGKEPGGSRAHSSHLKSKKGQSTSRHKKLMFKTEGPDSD
Sequence of Nuclear respiratory factor 1 (Homo sapiens) (Q16656 whole entry, looked up): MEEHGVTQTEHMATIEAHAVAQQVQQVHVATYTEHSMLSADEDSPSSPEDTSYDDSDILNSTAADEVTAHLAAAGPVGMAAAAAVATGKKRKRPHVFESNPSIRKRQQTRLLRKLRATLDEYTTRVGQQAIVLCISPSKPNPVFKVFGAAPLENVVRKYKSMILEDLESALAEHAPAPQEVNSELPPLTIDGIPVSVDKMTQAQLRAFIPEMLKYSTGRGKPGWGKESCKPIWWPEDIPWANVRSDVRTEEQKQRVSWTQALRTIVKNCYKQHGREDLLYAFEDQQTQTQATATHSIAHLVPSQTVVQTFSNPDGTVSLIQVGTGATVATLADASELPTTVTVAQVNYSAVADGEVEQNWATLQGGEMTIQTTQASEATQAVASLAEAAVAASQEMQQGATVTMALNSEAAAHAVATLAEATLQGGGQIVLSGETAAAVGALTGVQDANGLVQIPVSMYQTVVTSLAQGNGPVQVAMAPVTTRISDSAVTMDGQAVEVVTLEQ

C#CCOC(=O)[C@@H](C)Oc1ccc(Oc2ncc(Cl)cc2F)cc1
not listed: [10]
inactive: all other assays above

CCOC(=O)C(C)Oc1ccc(Oc2nc3ccc(Cl)cc3o2)cc1 (configuration not stated)
active: [8] 13 µM
not listed: [10]
inactive: all other assays above

CC(C)(C)[C@@H](O)[C@@H](Cc1ccc(Cl)cc1)n1cncn1
active: [4] 13.4 µM | [5] 7.98 µM
not listed: [10]
inactive: all other assays above

CC(C)CCCCCCc1ccc(O)cc1
inactive: [1] | [10] | [2] | [3] | [4] | [5]
active: [1] 15.7 µM | [2] 15.8 µM | [3] 15.4 µM | [4] 8.96 µM and 11.1 µM and 9.16 µM | [5] 17.4 µM and 17.1 µM | [7] 9.54 µM | [8] 9.68 µM | [9] 7.98 µM

C[C@]12CC[C@@H]3c4ccc(O)cc4C[C@@H](CCCCCCCCCS(=O)CCCC(F)(F)C(F)(F)F)[C@H]3[C@@H]1CC[C@@H]2O (some centres not stated)
not listed: [10]
inactive: all other assays above

c1ccc2[nH]c(-c3cscn3)nc2c1
inactive: [1] | [2] | [3] | [4] | [5] | [7] | [8] | [9]
active: [4] 149 µM

COC(=O)CSc1cc(N=c2sc(=O)n3n2CCCC3)c(F)cc1Cl
active: [4] 27.2 µM
not listed: [10]
inactive: all other assays above

CC(C)(c1ccc(O)cc1)c1ccc(O)cc1
inactive: [1] | [2] | [3] | [4] | [5] | [7] | [8] | [9]
active: [1] 62.2 µM | [2] 44.2 µM and 37.8 µM | [3] 2.29 µM

CCNc1nc(N)nc(Cl)n1
not listed: [6] | [10]
inactive: all other assays above

O=C(O)c1ccccc1
not listed: [10]
inactive: all other assays above

CSC(=O)c1cccc2nnsc12
not listed: [6] | [10]
inactive: all other assays above

c1ccc(Nc2ccccc2)cc1
inactive: [1] | [2] | [3] | [5] | [7] | [8] | [9]
active: [4] 123 µM and 30.4 µM | [5] 50 µM

COc1nc(C)nc(NC(=O)NS(=O)(=O)c2ccccc2OCCCl)n1
inactive: [1] | [2] | [3] | [4] | [5] | [7] | [8] | [9]
active: [4] 6.85 µM

OB(O)O
not listed: [10]
inactive: all other assays above

CCC(C)OC(=O)N1CCCCC1CCO (configuration not stated)
active: [4] 44.4 µM
inactive: [1] | [2] | [3] | [4] | [5] | [7] | [8] | [9]

S=C(S)NCCNC(=S)S.[Mn+2].[S-]C([S-])=NCCN=C([S-])[S-].[Zn+2]
active: [7] 6.82 µM [middle of 6 runs] | [9] 7.78 µM and 7.28 µM and 10 µM
inactive: [1] | [2] | [3] | [4] | [5] | [7] | [8] | [9]

O=C(c1ccc(O)cc1O)c1ccc(O)cc1O
inactive: [1] | [2] | [3] | [4] | [5] | [6] | [8] | [9]
active: [1] 46.5 µM | [7] 29.2 µM

CCSC(=O)N(CC(C)C)CC(C)C
not listed: [6] | [10]
inactive: all other assays above

CCCCC(CC)COC(=O)c1ccccc1C(=O)O (configuration not stated)
active: [4] 21.9 µM
not listed: [10]
inactive: all other assays above

CC(=O)S[C@@H]1CC2=CC(=O)CC[C@]2(C)[C@H]2CC[C@@]3(C)[C@@H](CC[C@@]34CCC(=O)O4)[C@H]12
active: [3] 7.76 µM | [4] 100 µM | [5] 15 µM | [7] 16.1 µM | [8] 27.8 µM | [9] 29.5 µM
inactive: [1] | [2] | [3] | [4] | [5]

O=C(Nc1ccc([N+](=O)[O-])cc1Cl)c1cc(Cl)ccc1O
inactive: [1] | [2] | [3] | [7]
active: [4] 0.544 µM | [5] 0.7 µM | [6] 0.7 µM | [8] 0.145 µM | [9] 0.189 µM

O=C(c1ccccc1)C1CCCCC1
not listed: [10]
inactive: all other assays above

CN(C)C(=O)Nc1ccc(Cl)c(Cl)c1
active: [4] 23.6 µM and 13.1 µM | [5] 146 µM and 30.3 µM
not listed: [10]
inactive: all other assays above

COCCO
not listed: [10]
inactive: all other assays above

N#CSCSc1nc2ccccc2s1
inactive: [1] | [3] | [4] | [5]
active: [1] 16.7 µM | [2] 15.4 µM and 358 nM | [4] 2.89 µM | [5] 14.5 µM | [7] 3.33 µM and 5.66 µM | [8] 2.04 µM and 6.26 µM | [9] 6.63 µM and 10.3 µM

CCCCOC(=O)C(C)Oc1ccc(Oc2ccc(C(F)(F)F)cn2)cc1 (configuration not stated)
not listed: [10]
inactive: all other assays above

C=CCOC(Cn1ccnc1)c1ccc(Cl)cc1Cl (configuration not stated)
active: [3] 75.3 µM | [4] 5.64 µM | [5] 3.55 µM
not listed: [10]
inactive: all other assays above

CCOC(=O)c1ccc(O)cc1
inactive: [1] | [2] | [3] | [4] | [5] | [7] | [8] | [9]
active: [5] 100 µM

Reference: PubChem BioAssay (EPA / NIEHS)
